Screening results from PubChem BioAssay.
Sampled rows, rich in hits. Any-hit rate of the full collection: about 13%.
USP17 inh: human USP17-like deubiquitinase inhibition; A8MUK1; hit rate 6.5% among 47,000; purified USP17, Ub-rhodamine cleavage fluorescence, 3 h; inhibition, % at 50 µM
USP10 inh: blocks human USP10 ubiquitin-rhodamine cleavage; purified USP10, Ub-rhodamine fluorescence, 60 min; inhibition, % at 20 µM; AID 1645856; hit rate 1.1% among 47,000; Q14694
Target sequence (Q14694 whole entry, looked up): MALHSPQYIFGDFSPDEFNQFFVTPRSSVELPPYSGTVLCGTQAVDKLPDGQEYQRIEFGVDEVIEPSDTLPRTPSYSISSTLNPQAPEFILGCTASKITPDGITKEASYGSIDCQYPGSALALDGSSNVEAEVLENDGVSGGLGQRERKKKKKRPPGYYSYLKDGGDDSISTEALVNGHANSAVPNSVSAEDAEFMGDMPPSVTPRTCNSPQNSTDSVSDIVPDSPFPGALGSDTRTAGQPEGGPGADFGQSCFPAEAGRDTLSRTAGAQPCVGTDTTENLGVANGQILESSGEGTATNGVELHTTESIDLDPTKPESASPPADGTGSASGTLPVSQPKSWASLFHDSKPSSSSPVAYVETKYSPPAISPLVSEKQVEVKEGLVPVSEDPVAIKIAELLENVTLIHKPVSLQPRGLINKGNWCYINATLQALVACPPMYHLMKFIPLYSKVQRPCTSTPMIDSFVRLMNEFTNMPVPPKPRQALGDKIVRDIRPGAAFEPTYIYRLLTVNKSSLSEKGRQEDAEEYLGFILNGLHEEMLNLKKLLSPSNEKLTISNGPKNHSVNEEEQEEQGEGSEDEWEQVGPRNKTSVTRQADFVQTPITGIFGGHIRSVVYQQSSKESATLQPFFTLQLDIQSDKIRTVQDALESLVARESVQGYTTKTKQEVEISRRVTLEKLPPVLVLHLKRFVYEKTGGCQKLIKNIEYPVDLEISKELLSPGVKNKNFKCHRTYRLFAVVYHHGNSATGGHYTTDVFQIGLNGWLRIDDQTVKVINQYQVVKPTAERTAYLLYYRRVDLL
USP8 block: blocks human USP8 ubiquitin-rhodamine cleavage; purified USP8, Ub-rhodamine cleavage fluorescence, 30 min; hit rate 4.2% among 47,000; AID 1645853; inhibition, % at 20 µM
USP30 block: human USP30 deubiquitinase inhibition. Q70CQ3. purified USP30, Ub-rhodamine cleavage fluorescence. inhibition, % at 25 µM. hit rate 5.3% among 47,000. AID 1645860
OTUD3 inh: inhibitors of human OTUD3 deubiquitinase; Q5T2D3; purified OTUD3, Ub-rhodamine fluorescence, 2 h; inhibition, % at 25 µM; hit rate 0.7% among 47,000; AID 1645858
USP28 block: human USP28 deubiquitinase inhibition; AID 1645857; purified USP28, Ub-rhodamine cleavage fluorescence, 30 min; hit rate 3% among 47,000; inhibition, % at 25 µM
An asterisk follows results filed as active; i = inactive; · = not tested or not shown. No stated cut-off is given here; in the data, active means inhibition above about 30%; inactive means the rest.

SMILES | USP17 inh | USP10 inh | USP8 block | USP30 block | OTUD3 inh | USP28 block
CC(Nc1ncnc2c1cnn2C)c1ccccc1 (centres undefined) | 3.8 | 0.6 | 18.2 | 8.8 | 11.7 | 2.3
Cc1ccccc1[C@H]1C[C@@H](O)[C@@H](O)[C@@H]1NC(=O)COc1ccccc1 | 21.3 | 0.4 | 23.1 | 39.3* | 15.0 | 15.3
COc1ccc(C(C(=O)NC2CCCC2)N(C(=O)Cn2nnc(-c3ccc(C)o3)n2)c2ccccc2C)cc1 (centres undefined) | 21.6 | 1.8 | 18.4 | 0.8 | 5.1 | 8.5
COc1ccc(OC)c(CCNC(=O)CCC2=NS(=O)(=O)c3ccc(C(F)(F)F)cc3N2)c1 | 76.6* | 16.3 | 58.3* | 33.1* | 15.1 | 18.3
Cc1ccc(NC(=O)N2CCC(c3nc(C(=O)N4CCCC4)c(C)o3)CC2)cc1 | 4.4 | 3.9 | 0.1 | 33.0* | 12.4 | 6.2
CC(C)CNc1nc2c(cc1C(=O)NCC1CC1)CCNCC2 | 0.1 | 2.7 | -22.6 | 44.8* | 21.4 | 12.2
Fc1cccc(-n2cc(-c3noc(-c4cccnc4)n3)nn2)c1 | 53.5* | 3.1 | 51.9* | 60.9* | 6.0 | 20.9
O=C(O)c1ccccc1CN1C(=O)C2CCCN2C(=O)c2ccccc21 (centres undefined) | 11.5 | 0.0 | 16.1 | 27.4 | 11.8 | 9.5
O=C(NCCCN1CCCC1)c1cccc(Cl)c1 | -11.3 | -2.8 | -44.3 | -9.6 | -6.7 | -8.5
O=C1NC2(CCCCCC2)C(=O)N1Cc1nc(-c2ccc(Cl)cc2)no1 | 39.5* | -9.3 | 21.2 | -33.9 | 0.8 | -12.2
COc1ccc(CN2CC[C@H]3[C@H]2CCN3C(=O)c2cnn(C)c2)cc1 | -14.3 | 0.2 | -173.2 | 23.2 | 17.1 | 11.9
O=C1c2ncccc2N(S(=O)(=O)c2cccc(F)c2)C[C@@H]2C[C@]12c1ccccc1 | -0.1 | -1.1 | 9.9 | 1.8 | -5.9 | 3.5
CCCCCCCCCCCCCCCCCC(=O)N[C@@H]1C[C@@H](O)[C@@H](O)NC(=O)[C@@H]2[C@@H](O)[C@@H](C)CN2C(=O)[C@H]([C@@H](C)O)NC(=O)[C@H]([C@H](O)[C@@H](O)c2ccc(O)cc2)NC(=O)[C@@H]2C[C@@H](O)CN2C(=O)[C@H]([C@@H](C)O)NC1=O | 20.1 | 10.0 | 15.3 | 49.4* | 16.3 | 38.3*
O=C(CCn1c(=O)c2ccccc2n(Cc2ccccc2F)c1=O)NCc1ccco1 | -3.4 | 38.7* | 7.8 | -25.9 | -3.1 | -12.7
Cc1noc(-c2ccc(-n3ncc(C(=O)N(C)Cc4ccccc4)c3C)nc2)n1 | 7.0 | 3.5 | -0.1 | 7.7 | 9.9 | -4.2
COc1cccc(-c2ccc3nc(N4CCC(C(N)=O)CC4)sc3n2)c1 | 48.6* | -2.7 | 14.4 | 8.0 | 0.0 | 2.0
O=C(COc1ccccc1)N[C@H]1CO[C@H]2[C@@H]1OC[C@@H]2Nc1nccc(C2CCCC2)n1 | -49.3 | -11.9 | -40.6 | -126.0 | -50.0 | -33.2
COc1cccc(C2c3[nH]c4ccccc4c3C[C@H]3C(=O)N(CCCc4ccccc4)CC(=O)N23)c1 (some centres undefined) | -17.1 | -2.8 | -13.0 | -101.9 | -29.6 | -25.9
O=C(Nc1cccc(Cl)c1Cl)c1ccc(N2CCCC2)nn1 | · | -3.8 | -45.7 | -37.2 | 0.0 | 9.3
COc1ccc(NC(=O)c2ccc(-n3nnnc3SC)cc2)cc1Cl | -3.6 | 17.1 | -12.1 | 5.9 | 86.6* | 14.2
C=C(C)[C@@H]1CC[C@]2(C)[C@H](CC[C@@H]3[C@@H](C(C)(O)CCC=C(C)C)CC[C@]32C)[C@@]1(C)CCC(=O)O (some centres undefined) | 98.9* | 92.9* | 91.3* | 93.4* | 87.5* | 69.4*
COc1ccc(C(=O)Nc2cnc(-c3ccccc3)nc2)cc1 | 38.3* | 9.7 | 91.6* | -16.8 | -6.5 | -10.2
COc1ccc(NC(=O)c2ccc(Nc3nnc(C)c4ccccc34)cc2)cc1 | 22.8 | 5.3 | 0.9 | 17.3 | -2.7 | 66.3*
O=C(NCc1ccc(Cl)cc1)[C@@H]1Cc2nc[nH]c2CN1Cc1ccccc1 | · | -7.9 | 24.3 | -16.2 | -2.6 | -4.7
CN1C(=O)COc2ccccc2CCCC[C@@H]2[C@H]1CCCN2S(=O)(=O)N1CCOCC1 | 3.0 | -4.5 | 7.7 | 30.6* | 6.6 | 16.5
SMILES | USP17 inh | USP10 inh | USP8 block | USP30 block | OTUD3 inh | USP28 block
O=C(/C=C/c1ccc(Cl)cc1)Nc1nc2n(n1)C(c1ccccc1)CC(=O)N2 (centres undefined) | 3.5 | 12.6 | 20.7 | 11.8 | 1.9 | -1.4
COC(=O)CSc1nnc(-c2ccccc2O)n1Cc1ccccc1 | -11.5 | 1.6 | 37.4* | 19.6 | 6.9 | 9.7
CC1OC(OCC2OC(Oc3c(-c4ccc(O)c(O)c4)oc4cc(O)cc(O)c4c3=O)C(O)C(O)C2O)C(O)C(O)C1O (centres undefined) | 2.7 | -2.8 | -4.3 | 0.4 | -6.8 | 2.2
COc1ccccc1-c1cc(CNCCN)n(Cc2ccc3ccccc3c2)n1 | -12.6 | -1.1 | -104.3 | 44.5* | 10.1 | 30.4*
CCOC(=O)N1CCN(S(=O)(=O)c2ccc(C(=O)Nc3nnc(-c4ccc(OC)cc4OC)o3)cc2)CC1 | -18.8 | 12.6 | -0.3 | 22.4 | 12.3 | 4.2
O=C(NCc1ccc(Cl)cc1)[C@@H]1Cc2nc[nH]c2CN1Cc1ccc(Cl)cc1 | 3.7 | -4.8 | 50.3* | -18.4 | -7.1 | -6.1
O=C(c1sc2ccccc2c1Cl)N(Cc1cc2cc3c(cc2[nH]c1=O)OCO3)CC1CCCO1 (centres undefined) | -3.3 | -1.6 | -4.5 | -35.4 | -17.4 | -10.6
C1CNCC(CCc2nc(N3CCCC3)nc3c2CNCC3)C1 (centres undefined) | -8.4 | -2.9 | -46.5 | 25.1 | 11.8 | 31.0*
COC(=O)[C@@H](C)NC(=O)C1c2ccccc2C(=O)N(c2ccccc2)C12CCCCC2 (some centres undefined) | -17.8 | -4.8 | -68.8 | -9.5 | -6.2 | -11.8
COc1ccccc1CNC(=O)Cc1cc(-c2ccc(F)cc2)on1 | 15.5 | 0.9 | -8.3 | 0.0 | -12.3 | -12.2
O=C(CN1C(=O)C(c2ccccc2)Oc2cccnc21)NCCCN1CCCCCC1 (centres undefined) | 40.9* | -5.4 | -16.3 | -61.1 | -11.8 | -15.2
COc1cccc(-c2cc(CC(=O)Nc3ccc(C(N)=O)cc3)no2)c1 | -3.3 | 3.6 | 40.2* | -33.4 | -9.1 | 17.7
CC(=O)Nc1ccc(-c2nnc(SCC(=O)NC3CC3)n2C)cc1 | 14.8 | 1.5 | 11.1 | 25.2 | 18.1 | 4.0
N#Cc1ccccc1CN1C(=O)c2ccccc2S1(=O)=O | -46.0 | -4.0 | -23.5 | -289.9 | -40.1 | -24.3
NCc1ccc(C(=O)N2CCC3(CC2)C(=O)Nc2ccccc23)cc1 | 6.4 | -0.5 | 85.4* | 4.9 | 2.6 | 8.4
CCOc1cc(CNC(=O)CCc2c(C)nc3c(c2C)c(=O)n(C)c(=O)n3C)cc(OCC)c1OCC | 2.4 | -4.5 | -7.8 | -7.9 | 0.5 | 1.8
COc1cc(OC)c2c(C)c(CC(=O)NCCc3c[nH]c4ccccc34)c(=O)oc2c1 | 33.3* | 5.2 | 6.0 | -1.3 | -7.5 | -9.5
COC(=O)c1c(OC)cc2c(c1C)Oc1c(Cl)c(O)c(Cl)c(C)c1C(=O)O2 | 15.9 | 31.9* | -4.0 | 30.5* | 6.7 | 21.2
COc1ccc(C(=O)Nc2cnc(N3CCCCC3)nc2)cc1 | -12.6 | -5.8 | -12.1 | -30.5 | -14.1 | 38.3*
Cc1nc(NCc2ccco2)nc2c1COCC21CCN(C(=O)C2CCC2)C1 (centres undefined) | -35.0 | -3.5 | -23.3 | -122.9 | -23.1 | -40.0
Fc1ccc(Cc2nnc(-c3cnc4onc(C5CCCC5)c4c3)o2)cc1 | 8.2 | 7.5 | 29.4 | 19.7 | 21.3 | 19.1
